From PubChem BioAssay (NCATS)
A number with no mark means an inactive call. Records with an inconclusive call do not appear. A call without a number means that no potency is given here. The source made the active and inactive calls. Calls follow the shape of the dose curve; as a rule, active = well fitted curve in the direction sought with a large enough effect; inconclusive = small, poorly fitted or top-dose-only effect, or another doubt; inactive = no such curve, though single readings can be large; an effect the other way counts as inactive or inconclusive. Where a SMILES comes first, the peptide text is derived from it. The star is where a group is joined. Cbz = O=C(OCc1ccccc1)*; CH2Cl = ClC*

Tests used:
[1] = target: Glutathione peroxidase 1 (Homo sapiens) (UniProt P07203); experiment: Primary qHTS Assay for Inhibitors of Recombinant Selenoprotein Glutathione Peroxidase 1 (GPX1) (AID 1845191); also: nearly all actives have a fitted effect of over 65% in size
In short: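 GR-coupled assay: compounds preincubated 30 min at room temperature with GPX1, then reaction started with CHP; final 10 nM GPX1, 1 mM GSH, 0.5 mM CHP, 0.5 mM NADPH, 100 nM GR, 0.01% BSA, pH 7.5 Tris buffer. NADPH fluorescence (340/450 nm) read at 0 and 15 min.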

[2] = target: Phospholipid hydroperoxide glutathione peroxidase GPX4 (Homo sapiens) (UniProt P36969); experiment: Primary qHTS Assay for Inhibitors of Recombinant Selenoprotein Glutathione Peroxidase 4 (GPX4) (AID 1845192); also: nearly all actives have a fitted effect of over 65% in size
In short: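 GR-coupled assay: recombinant GPX4 preincubated 30 min with compound at room temperature; final 200 nM GPX4, 1 mM GSH, 0.5 mM cumene hydroperoxide, 0.5 mM NADPH, 100 nM GR, 0.01% BSA, pH 7.5 Tris. NADPH fluorescence (340/450 nm) read at 0 and 15 min.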

[3] = target: Luciferin 4-monooxygenase (Photinus pyralis) (UniProt P08659); experiment: Primary firefly luciferase (FLuc) qHTS assay for identification of artifact compounds. (AID 1845220); also: nearly all actives have a fitted effect of over 60% in size; also: potency is read from the fitted curve at half-maximal effect
In short: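 Enzymatic FLuc inhibition assay: compounds pre-exposed to luciferin/ATP (10 uM each) for 15 min, then purified P. pyralis enzyme at 10 nM added. Read-out: luminescence at 5 min.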

[4] = Primary fluorescence-based thiol-reactive (MSTI) qHTS assay for identification of artifact compounds. (AID 1845221); also: nearly all actives have a fitted effect of over 65% in size; also: potency is read from the fitted curve at half-maximal effect;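 as to activity change, negative = thiol reactive: series mostly up to about 54 µM; thiol-reactive compounds lower the probe fluorescence signal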
In short: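 A multi-concentration qHTS design tested compounds against 4 uM MSTI, pH 7.4 phosphate-buffered saline. Plates were protected from light for 1 h at room temperature before imaging fluorescence.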

[5] = tested on: Nanoluciferase (engineered Oplophorus gracilirostris luciferase); experiment: Primary Nanoluciferase (NLuc) qHTS assay for identification of artifact compounds. (AID 1845222); also: potency is read from the fitted curve at half-maximal effect;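 as to activity, negative = inhibition: NLuc secreted into diluted conditioned medium of S16 cells; series mostly up to about 54 µM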
In short: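 S16 cell supernatant NLuc, 1:55; cpds qHTS; 15 min RT dark; Nano-Glo substrate 1:100, 5 min; luminescence; Hill fit of % inhibition.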

[6] = Primary redox qHTS assay for identification of artifact compounds. (AID 1845223)
In short: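 Amplex Red (25 uM) and HRP (250 mU/mL) in HBSS, with compounds for 15 min, then 250 uM DTT for 30 min, room temperature, dark. Fluorescence 525/598 nm read; normalized to DMSO and 10 uM DA3003; Hill fit.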

Chain of Glutathione peroxidase 1 (Homo sapiens) (P07203 whole entry, looked up): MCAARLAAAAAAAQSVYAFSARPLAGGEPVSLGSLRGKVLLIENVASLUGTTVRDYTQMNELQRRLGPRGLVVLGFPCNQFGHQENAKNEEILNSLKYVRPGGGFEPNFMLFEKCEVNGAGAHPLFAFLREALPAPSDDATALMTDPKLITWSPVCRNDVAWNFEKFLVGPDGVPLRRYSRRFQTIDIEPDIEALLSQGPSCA
Chain of Phospholipid hydroperoxide glutathione peroxidase GPX4 (Homo sapiens) (P36969 whole entry, looked up): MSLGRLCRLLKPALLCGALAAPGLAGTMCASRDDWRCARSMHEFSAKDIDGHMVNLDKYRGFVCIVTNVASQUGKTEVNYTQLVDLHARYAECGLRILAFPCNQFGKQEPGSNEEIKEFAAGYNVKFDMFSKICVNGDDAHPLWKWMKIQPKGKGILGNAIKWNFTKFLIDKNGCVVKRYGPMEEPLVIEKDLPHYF

Row | Compound | Potency [1] | Potency [2] | Potency [3] | Potency [4] | Potency [5] | Potency [6] | outcome [3] | activity change, negative = thiol reactive [4] | activity, negative = inhibition [5] | redox activity (% of DA3003) [6]
1 | CCCC(CCC)C(=O)Nc1ccn([C@@H]2O[C@H](CO)[C@@H](O)C2(F)F)c(=O)n1 | inactive | inactive | inactive | inactive | inactive | inactive |  |  |  | 
2 | CCN(CCNC(=O)Nc1ccccc1Br)c1cccc(C)c1 | inactive | inactive | inactive | 2.67 µM (active) | inactive | inactive |  |  |  | 
3 | COc1ccc(-c2cc3onc(-c4ccncc4)c3c(=O)n2C)cc1 | inactive | inactive | 1.9 µM (active) | inactive | inactive | inactive |  |  |  | 
4 | C=C1CC[C@@H]2[C@](C)(CO)[C@H](O)CC[C@@]2(C)[C@@H]1C/C=C1/C(=O)OCC1OC(=O)/C(=C/CO)C(O)C[C@@H]1C(=C)CC[C@@H]2[C@](C)(CO)[C@H](O)CC[C@]21C (some centres undefined) | inactive | inactive | inactive | inactive | inactive | inactive |  |  |  | 
5 | CC(=O)O[C@@H]1C[C@@]2(C)C(CC[C@]3(C)C2CC=C2C4CC(C)(C)CC[C@]4(C(=O)O)CC[C@]23C)C(C)(C)[C@H]1O (some centres undefined) | inactive | inactive | inactive | inactive | inactive | inactive |  |  |  | 
6 | C=C1C(=O)O[C@@H]2[C@H]3C(C)=CC(=O)C3=C(C)[C@@H](OC(=O)/C(C)=C\C)[C@H](O)[C@@H]12 | inactive | inactive | inactive | inactive | 9.31 µM (active) | inactive |  |  |  | 
7 | CC1(C)CC[C@]2(C(=O)O)[C@H](O)C[C@]3(C)C(=CCC4[C@@]5(C)CC[C@H](O[C@@H]6O[C@H](CO[C@@H]7OC[C@H](O)[C@H](O)[C@H]7O[C@@H]7OC[C@H](O)[C@H](O)[C@H]7O)[C@@H](O)[C@H](O)[C@H]6O)C(C)(C)C5CC[C@]43C)[C@@H]2C1 (some centres undefined) | inactive | inactive |  |  |  |  | inactive [at 11.6 µM] | 133% [at 11.5 µM] | 1.1% [at 11.6 µM] | 16.3% [at 11.5 µM]
8 | COc1cc(C(C)C)c(Oc2cnc(N)nc2N)cc1I | inactive | inactive | inactive | inactive | inactive | inactive |  |  |  | 
9 | COc1ccc(Sc2ccc(NC(=O)c3ccccc3Cl)cc2C#N)cc1 | inactive | inactive | inactive | inactive | inactive | inactive |  |  |  | 
10 | CC(C)c1c(O)ccc2c1CC[C@H]1C(C)(C)CCC[C@]21C | inactive | inactive | inactive | inactive | inactive | inactive |  |  |  | 
11 | C[C@H](Oc1cc(-n2cnc3ccc(CN4CCN(C)CC4)cc32)sc1C(N)=O)c1ccccc1C(F)(F)F | inactive | inactive | inactive | inactive | inactive | inactive |  |  |  | 
12 | C=CC(=O)N1CCC(Oc2cc3c(Nc4ccc(Cl)c(Cl)c4F)ncnc3cc2OC)CC1 | inactive | inactive | inactive | inactive | inactive | inactive |  |  |  | 
13 | C=C1C(=O)O[C@@H]2C[C@@]3(C)CCCC(=C)[C@]3(O)C[C@H]12 | inactive | inactive | inactive | inactive | inactive | inactive |  |  |  | 
14 | CC(=O)NC(C)c1cnc(-c2cnc(Oc3ccc(OC(C)C)cc3)s2)s1 (centres undefined) | inactive | inactive | inactive | inactive | inactive | inactive |  |  |  | 
15 | C/C=C(\C)C(=O)OC1C=C(C)CC(OC(=O)c2ccc(O)cc2)C2C1(C)CCC2(O)C(C)C (centres undefined) | inactive | inactive | inactive | inactive | inactive | inactive |  |  |  | 
16 | O=C(Nc1ccc(Cl)cc1)c1ccccc1NCc1ccncc1 | inactive | inactive | inactive | inactive | inactive | inactive |  |  |  | 
17 | CCN1CCN(Cc2ccc(C(=O)Nc3ccc(C)c(Oc4ccc5c(c4)CC(=O)N5)c3)cc2C(F)(F)F)CC1 | inactive | inactive | inactive | inactive | inactive | inactive |  |  |  | 
18 | OC1(CN2CCC(COc3noc4cccc(O[C@@H]5CCOC5)c34)CC2)CCOCC1 | inactive | inactive | inactive | inactive | inactive | inactive |  |  |  | 
19 | OC(CC1c2ccccc2-c2cncn21)C1CCCCC1 (centres undefined) | inactive | inactive | inactive | inactive | inactive | inactive |  |  |  | 
20 | CC(C)C[C@H](NC(=O)CNC(=O)OCc1ccccc1)C(=O)N[C@@H](Cc1ccccc1)C(=O)CCl (Cbz-Gly-Leu-Phe-CH2Cl) | inactive | inactive | inactive | inactive | inactive | inactive |  |  |  | 
21 | CC(C)(C)Oc1ccc(OCC2Cc3ccccc3CN2C(=O)c2cccc3ccccc23)cc1 (centres undefined) | inactive | inactive | inactive | inactive | inactive | inactive |  |  |  | 
22 | CCC(C)c1ccc(NC(=O)Cn2cnc3c2c(=O)n(C)c(=O)n3C)cc1 (centres undefined) | inactive | inactive | inactive | inactive | inactive | inactive |  |  |  | 
23 | Nc1ncnc2c1c(-c1ccc(Cl)cc1)nn2-c1cccc(-c2cnnn2Cc2cccc(-c3ccccc3)c2)c1 | inactive | inactive | inactive | inactive | inactive | inactive |  |  |  | 
24 | CCOc1cccc(NC(=O)c2ccc(N3CCCC3)c(C(F)(F)F)c2)c1 | inactive | inactive | inactive | inactive | inactive | inactive |  |  |  | 
